Assay results reported in PubChem BioAssay.

Experiments:
[1] = molecular target: Tumor necrosis factor receptor superfamily member 10B (Homo sapiens) (UniProt O14763); experiment: caspase-8 TRAIL sensitization, hit retest, confirmation, cell-based, NB7+caspase-8, with/without TRAIL, luminescence panel (AID 651596); conditions: NB7 neuroblastoma + caspase-8, TRAIL sensitization, luminescence viability, with TRAIL, mean of runs, at 10 µM, stronger effect = higher value
[2] = as above; conditions: NB7 neuroblastoma + caspase-8, without TRAIL, luminescence viability, without TRAIL, mean of runs, at 10 µM

Chain of Tumor necrosis factor receptor superfamily member 10B (Homo sapiens) (O14763 whole entry, looked up): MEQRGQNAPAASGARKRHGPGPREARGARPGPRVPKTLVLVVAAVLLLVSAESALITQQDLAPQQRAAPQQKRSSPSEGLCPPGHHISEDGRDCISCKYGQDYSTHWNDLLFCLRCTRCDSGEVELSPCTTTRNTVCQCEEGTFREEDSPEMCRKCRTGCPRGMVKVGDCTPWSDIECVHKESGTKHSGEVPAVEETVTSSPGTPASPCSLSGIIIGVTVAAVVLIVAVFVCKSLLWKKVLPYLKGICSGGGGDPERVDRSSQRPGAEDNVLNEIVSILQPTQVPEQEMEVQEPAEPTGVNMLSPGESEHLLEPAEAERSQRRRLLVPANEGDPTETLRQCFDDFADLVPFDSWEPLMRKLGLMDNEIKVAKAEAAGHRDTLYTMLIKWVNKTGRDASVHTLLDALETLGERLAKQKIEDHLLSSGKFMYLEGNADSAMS

CC(C)(C)Nc1ncnc2c1cnn2-c1ccccc1
activity [1]: 73.8%
activity [2]: 69.5%

CCCCn1c(NS(=O)(=O)c2ccc(C)cc2)c(S(=O)(=O)c2ccccc2)c2nc3ccccc3nc21
activity [1]: -5.92%
activity [2]: -15%

COc1ccc(Cn2c(SCc3cc(C)ccc3C)nc3cc(OC)c(OC)cc3c2=N)cc1
activity [1]: 94.9%
activity [2]: 97.8%

Nc1c(-c2ccccc2)cnn1-c1ccccc1
activity [1]: 44.6%
activity [2]: 40.4%

CCCc1cc(=O)[nH]c(SCC(=O)c2c(N)n(C3CC3)c(=O)[nH]c2=O)n1
activity [1]: 80.3%
activity [2]: 88.8%

C/C(=N\NC(=O)COc1ccc(C(C)(C)C)cc1)c1cc2ccccc2o1
activity [1]: 89.2%
activity [2]: 84.2%

FC(F)(F)c1cccc(Sc2nc(-c3ccccc3)nnc2C(F)(F)F)c1
activity [1]: 42.5%
activity [2]: 60.4%

Cc1ccc(CN=c2c([N+](=O)[O-])nn(-c3cccc(C)c3)n2O)cc1
activity [1]: 16.2%
activity [2]: 24.7%

CCOc1cccc2cc(-c3nnc(NCc4ccco4)s3)c(=O)oc12
activity [1]: -11.9%
activity [2]: -7.67%

COc1ccc(C(=O)Nc2cccc(/C=C/c3nc4ccccc4c(=O)[nH]3)c2)cc1
activity [1]: 73.5%
activity [2]: 60.9%

COc1ccc2nc(Nc3ccccc3)sc2c1
activity [1]: 49.2%
activity [2]: 38.6%

NC(Cc1ccc(C(F)(F)F)cc1)c1csc(Nc2nncc3ccccc23)n1 (configuration not stated)
activity [1]: 38.8%
activity [2]: 89.1%

Cc1cccc(N2CCN(S(=O)(=O)c3ccc4c(c3)NC(=O)C(C)S4)CC2)c1C (configuration not stated)
activity [1]: -0.6%
activity [2]: -25.6%

Cc1ccc(N2Cc3ccccc3C2=O)cc1
activity [1]: 64.7%
activity [2]: 59.3%

Cc1ccc(OCC(=O)NC(=S)Nc2ccccn2)c(Br)c1
activity [1]: 86.3%
activity [2]: 81.9%

O=C(Nc1nc2ccccc2[nH]1)c1ccc(Cl)cc1
activity [1]: 94.4%
activity [2]: 94.1%

O=C(C[C@H]1C/C=C\C[C@H](NC(=O)OCC2c3ccccc3-c3ccccc32)C(=O)OC[C@H](Cc2ccccc2)NC1=O)N[C@H](CO)Cc1ccccc1
activity [1]: 11.8%
activity [2]: -2.65%

FC(F)(F)c1cc(CCN2CCNC[C@@H]2CC2CCCCC2)cc(C(F)(F)F)c1
activity [1]: 35.1%
activity [2]: 84.2%

CCOC(=O)[C@]12Cc3c(cc(OC)c(OC)c3OC)[C@H]1N(C1CCCCC1)C(=O)c1cc(OC)ccc12
activity [1]: 61.2%
activity [2]: 80.1%

COc1cc2c(cc1NC(=O)c1cccc([N+](=O)[O-])c1)oc1ccccc12
activity [1]: -1.55%
activity [2]: -9.4%

c1ccc(-c2ccc(-c3nc(-c4ccccn4)no3)cc2)cc1
activity [1]: 94%
activity [2]: 93.2%

O=C(COc1ccc2ccccc2c1)Nc1nccs1
activity [1]: 58%
activity [2]: 55.8%

c1ccc(-n2nnc3c(N4CCOCC4)ncnc32)cc1
activity [1]: 74.7%
activity [2]: 74.7%

O=C1c2cccc3c([N+](=O)[O-])ccc(c23)C(=O)N1c1ccccn1
activity [1]: 91.4%
activity [2]: 99.4%

Cc1ccnc(NC(=O)CCC2CCCCC2)c1
activity [1]: 60.2%
activity [2]: 46.5%

COc1ccc(C(C(=O)NC2CCCC2)N(C(=O)c2snc(-c3ccc(F)cc3)c2N)c2ccc(F)cc2)cc1 (configuration not stated)
activity [1]: 50.3%
activity [2]: 43.5%
